Our source for the inhibition values is ChEMBL document CHEMBL1961873, “Compounds: GSK PKIS; Assays: Nanosyn kinase panel” (2012).

SMILES strings stand for the structures. Values joined by “and” are separate entries in the source; they are usually repeats but may differ in a detail not shown here. Equal values may be shown once.

For the first test, the target named is Serine/threonine-protein kinase MRCK alpha (Homo sapiens) (UniProt Q5VT25). As to conditions: at 0.1 µM.
Sequence of Serine/threonine-protein kinase MRCK alpha (Homo sapiens) (Q5VT25 whole entry): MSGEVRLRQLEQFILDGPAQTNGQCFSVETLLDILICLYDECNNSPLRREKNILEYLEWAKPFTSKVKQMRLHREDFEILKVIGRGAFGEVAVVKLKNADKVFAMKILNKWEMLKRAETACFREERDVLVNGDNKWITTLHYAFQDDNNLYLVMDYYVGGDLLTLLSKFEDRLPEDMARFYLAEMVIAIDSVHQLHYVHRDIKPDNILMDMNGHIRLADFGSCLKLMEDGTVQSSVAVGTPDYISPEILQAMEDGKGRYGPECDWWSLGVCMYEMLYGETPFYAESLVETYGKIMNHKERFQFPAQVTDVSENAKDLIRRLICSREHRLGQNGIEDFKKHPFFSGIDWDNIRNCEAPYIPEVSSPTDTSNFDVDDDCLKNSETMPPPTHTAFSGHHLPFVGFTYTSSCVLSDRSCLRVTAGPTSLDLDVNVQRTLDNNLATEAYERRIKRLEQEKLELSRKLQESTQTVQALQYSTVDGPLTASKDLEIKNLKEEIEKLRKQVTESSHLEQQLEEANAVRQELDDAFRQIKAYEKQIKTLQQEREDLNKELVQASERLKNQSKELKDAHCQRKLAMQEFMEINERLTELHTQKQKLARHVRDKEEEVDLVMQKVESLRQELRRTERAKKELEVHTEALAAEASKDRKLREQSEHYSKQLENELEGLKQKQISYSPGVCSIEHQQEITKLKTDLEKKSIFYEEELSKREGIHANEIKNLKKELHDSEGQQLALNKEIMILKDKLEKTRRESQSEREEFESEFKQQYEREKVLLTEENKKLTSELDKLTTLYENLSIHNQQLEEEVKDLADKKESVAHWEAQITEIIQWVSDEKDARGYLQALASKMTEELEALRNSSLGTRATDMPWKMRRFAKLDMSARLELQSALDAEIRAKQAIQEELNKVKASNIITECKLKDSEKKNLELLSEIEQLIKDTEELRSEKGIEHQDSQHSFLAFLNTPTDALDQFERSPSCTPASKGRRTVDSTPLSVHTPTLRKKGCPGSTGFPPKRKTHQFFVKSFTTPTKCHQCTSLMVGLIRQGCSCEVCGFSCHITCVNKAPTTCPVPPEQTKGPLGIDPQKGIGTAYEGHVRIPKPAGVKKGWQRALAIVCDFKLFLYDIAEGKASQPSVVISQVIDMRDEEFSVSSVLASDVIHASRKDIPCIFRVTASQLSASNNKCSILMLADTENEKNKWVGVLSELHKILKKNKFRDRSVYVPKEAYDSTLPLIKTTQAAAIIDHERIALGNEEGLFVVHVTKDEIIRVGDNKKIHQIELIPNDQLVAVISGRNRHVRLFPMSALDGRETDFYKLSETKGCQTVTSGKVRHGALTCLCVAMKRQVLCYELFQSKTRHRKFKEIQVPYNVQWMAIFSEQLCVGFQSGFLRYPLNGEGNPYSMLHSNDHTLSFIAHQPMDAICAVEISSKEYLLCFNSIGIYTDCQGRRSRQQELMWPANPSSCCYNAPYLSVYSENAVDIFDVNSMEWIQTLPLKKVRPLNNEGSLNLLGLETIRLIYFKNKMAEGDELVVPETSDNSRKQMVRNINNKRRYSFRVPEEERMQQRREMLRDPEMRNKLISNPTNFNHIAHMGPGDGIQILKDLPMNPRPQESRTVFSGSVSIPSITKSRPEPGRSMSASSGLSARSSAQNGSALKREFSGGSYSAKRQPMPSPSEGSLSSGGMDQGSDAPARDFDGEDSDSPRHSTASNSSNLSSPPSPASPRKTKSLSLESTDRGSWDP
Turning to `Nc1nonc1-c1nc2cnccc2n1C1CC1`, the inhibition is 4.84% and 5.86%.
On the same count and under the same terms, as for `NS(=O)(=O)c1cccc(N/C=C2\C(=O)Nc3ccccc32)c1`, the figure is 0.02%; as for `CC1=C(C(=O)Nc2ccc3[nH]ncc3c2)C(c2ccc(F)cc2)N=C(c2ccc(C(F)(F)F)nc2)N1` (configuration not stated), -0.15%; as for `CNC(=O)c1cncc(/C=C/c2ccccc2C)c1`, -0.01%.
On the same count and under the same terms, as for `CN1CCC(C(=O)Nc2n[nH]c3nc(-c4ccc(O)cc4)c(Br)cc23)CC1`, the figure is 2.05% and 4.4%; as for `Cc1cc(O)cc(C)c1/C=C/c1cncc(C(N)=O)c1`, 0.25%; as for `CS(=O)(=O)Nc1ccc(-c2cc(-c3ccccc3)cc(C(N)=O)c2N)cc1`, -0.32%.
Still for that read-out and setting: for `CS(=O)(=O)CCNCc1ccc(-c2ccc3ncnc(Nc4ccc(OCc5ccccc5)cc4)c3c2)o1` the value was -0.82%.
Turning to `CCOc1ccc2c(-c3ccnc(Nc4cc(OC)cc(C(F)(F)F)c4)n3)cnn2n1`, the inhibition was -0.76%.
Still for that read-out and setting: as for `Cc1cc(O)cc(C)c1/C=C/c1cncc(C(=O)OC(C)(C)C)c1`, the figure is 0.35%; as for `O=C1Nc2ccccc2/C1=C1\CCc2cc(O)ccc21`, 0.14%.
Same read-out and setting: for `CCS(=O)(=O)c1ccc(OC)c(Nc2ncc(-c3cccc(F)c3)o2)c1` the value was 4.37%; for `COc1cccc(Nc2nccc(-c3cnn4ncccc34)n2)c1`, 0.93%.
Still for that read-out and setting: as for `Nc1ncnc2occ(-c3ccc(NC(=O)Nc4cc(C(F)(F)F)ccc4F)cc3)c12`, the figure is 0.43%; as for `O=C(Nc1n[nH]c2nnc(-c3cccnc3)cc12)C1CC1`, 2.61%; as for `O=C(O[C@H]1CN[C@H](C#Cc2cc3ncnc(Nc4ccc5c(cnn5Cc5ccccc5)c4)c3s2)C1)N1CCOCC1`, 0.53%.
With `COc1cc(N2CCN(C(C)C)CC2)ccc1Nc1nc(Nc2cccc3ncccc23)c2cc[nH]c2n1`, the inhibition is -0.06%.
On the same count and under the same terms, for `CS(=O)(=O)CCNCc1ccoc1-c1ccc2ncnc(Nc3ccc(OCc4ccccc4)cc3)c2c1` the value was -1.71%; for `CCN1CCC(C(=O)Nc2n[nH]c3nnc(-c4cccc(F)c4F)cc23)CC1`, -1.78%.
The same measure, in the same setting: as for `COc1ccc(-c2nn3ncccc3c2-c2ccnc(Nc3ccc(F)c(F)c3)n2)cc1`, the figure is 0.67%; as for `CCS(=O)(=O)c1ccc(OC)c(Nc2ncc(-c3cccc(C(C)=O)c3)o2)c1`, -0.63%.
Same read-out and setting: for `c1cnn2ncc(-c3ccnc(NCCCN4CCOCC4)n3)c2c1` the value was -0.89%; for `CN(C)CCNC(=O)Nc1ccc(N(C)c2ccnc(Nc3ccc(CS(C)(=O)=O)cc3)n2)cc1`, -0.24%.
`CCn1c(-c2nonc2N)nc2cncc(C(=O)NCCNC)c21`: the inhibition came to 14.6%.
The same measure, in the same setting: as for `COc1cc(N2CCN(C(C)C)CC2)ccc1Nc1nc(Nc2cccc(F)c2C(=O)O)c2cc[nH]c2n1`, the figure is -0.32%.
Same read-out and setting: as for `COC(=O)Nc1nc2cc(Oc3ccc(NC(=O)Nc4ccccc4)cc3)ccc2[nH]1`, the figure is 1.11%; as for `NC(=O)c1ccc2c(-c3ccnc(NCCCO)n3)c(-c3ccc(F)cc3)nn2c1`, 0.04%; as for `CS(=O)(=O)Nc1ccc(-c2ccc3c(NC(=O)C4CC4)n[nH]c3c2)cc1`, -0.45%.
For `COC(=O)Nc1nc2ccc(Oc3ccc(NC(=O)Nc4cc(C(F)(F)F)ccc4F)cc3)cc2s1`, the inhibition was -0.38%.
Still for that read-out and setting: as for `COc1ccccc1-c1cc(/C=C2\C(=O)Nc3ncc(Br)cc32)cc(Br)c1O`, the figure is -0.66%; as for `Cc1nnc(-c2cccc(-c3ccc(C(=O)NCC4CC4)cc3)c2)o1`, -0.4%.

For the next test the target is unchanged. The following applies: at 1 µM.
Regarding `Nc1nonc1-c1nc2cnccc2n1C1CC1`, the inhibition is 35.7% and 40%.
The same measure, in the same setting: for `NS(=O)(=O)c1cccc(N/C=C2\C(=O)Nc3ccccc32)c1` the value was 0.03%.
On the same count and under the same terms, as for `CC1=C(C(=O)Nc2ccc3[nH]ncc3c2)C(c2ccc(F)cc2)N=C(c2ccc(C(F)(F)F)nc2)N1` (configuration not stated), the figure is 0.82%; as for `CNC(=O)c1cncc(/C=C/c2ccccc2C)c1`, 2.94%; as for `CN1CCC(C(=O)Nc2n[nH]c3nc(-c4ccc(O)cc4)c(Br)cc23)CC1`, 21.6% and 19.5%.
On the same count and under the same terms, as for `Cc1cc(O)cc(C)c1/C=C/c1cncc(C(N)=O)c1`, the figure is 0.43%; as for `CS(=O)(=O)Nc1ccc(-c2cc(-c3ccccc3)cc(C(N)=O)c2N)cc1`, 0.21%.
As for `CS(=O)(=O)CCNCc1ccc(-c2ccc3ncnc(Nc4ccc(OCc5ccccc5)cc4)c3c2)o1`, the inhibition was -2.61%.
The same measure, in the same setting: as for `CCOc1ccc2c(-c3ccnc(Nc4cc(OC)cc(C(F)(F)F)c4)n3)cnn2n1`, the figure is -0.62%; as for `Cc1cc(O)cc(C)c1/C=C/c1cncc(C(=O)OC(C)(C)C)c1`, 1.93%; as for `O=C1Nc2ccccc2/C1=C1\CCc2cc(O)ccc21`, 0.38%.
Still for that read-out and setting: as for `CCS(=O)(=O)c1ccc(OC)c(Nc2ncc(-c3cccc(F)c3)o2)c1`, the figure is 2.99%.
Still for that read-out and setting: for `COc1cccc(Nc2nccc(-c3cnn4ncccc34)n2)c1` the value was -0.24%.
With `Nc1ncnc2occ(-c3ccc(NC(=O)Nc4cc(C(F)(F)F)ccc4F)cc3)c12`, the inhibition is -0.27% and 0.62%.
For `O=C(Nc1n[nH]c2nnc(-c3cccnc3)cc12)C1CC1`, the inhibition was -0.69%.
Still for that read-out and setting: for `O=C(O[C@H]1CN[C@H](C#Cc2cc3ncnc(Nc4ccc5c(cnn5Cc5ccccc5)c4)c3s2)C1)N1CCOCC1` the value was -6.83%; for `COc1cc(N2CCN(C(C)C)CC2)ccc1Nc1nc(Nc2cccc3ncccc23)c2cc[nH]c2n1`, 4.44%.
Still for that read-out and setting: as for `CS(=O)(=O)CCNCc1ccoc1-c1ccc2ncnc(Nc3ccc(OCc4ccccc4)cc3)c2c1`, the figure is -3.38%; as for `CCN1CCC(C(=O)Nc2n[nH]c3nnc(-c4cccc(F)c4F)cc23)CC1`, 1.74%; as for `COc1ccc(-c2nn3ncccc3c2-c2ccnc(Nc3ccc(F)c(F)c3)n2)cc1`, 4.1%.
On the same count and under the same terms, as for `CCS(=O)(=O)c1ccc(OC)c(Nc2ncc(-c3cccc(C(C)=O)c3)o2)c1`, the figure is 3.28%.
As to `c1cnn2ncc(-c3ccnc(NCCCN4CCOCC4)n3)c2c1`, the inhibition was -2.56%.
As for `CN(C)CCNC(=O)Nc1ccc(N(C)c2ccnc(Nc3ccc(CS(C)(=O)=O)cc3)n2)cc1`, the inhibition was -0.69%.
Same read-out and setting: for `CCn1c(-c2nonc2N)nc2cncc(C(=O)NCCNC)c21` the value was 69.9%; for `COc1cc(N2CCN(C(C)C)CC2)ccc1Nc1nc(Nc2cccc(F)c2C(=O)O)c2cc[nH]c2n1`, 1.08%; for `COC(=O)Nc1nc2cc(Oc3ccc(NC(=O)Nc4ccccc4)cc3)ccc2[nH]1`, 3.26%.
Regarding `NC(=O)c1ccc2c(-c3ccnc(NCCCO)n3)c(-c3ccc(F)cc3)nn2c1`, the inhibition is 2.55%.
`CS(=O)(=O)Nc1ccc(-c2ccc3c(NC(=O)C4CC4)n[nH]c3c2)cc1`: the inhibition was -1.86%.
Still for that read-out and setting: for `COC(=O)Nc1nc2ccc(Oc3ccc(NC(=O)Nc4cc(C(F)(F)F)ccc4F)cc3)cc2s1` the value was -1.54%; for `COc1ccccc1-c1cc(/C=C2\C(=O)Nc3ncc(Br)cc32)cc(Br)c1O`, -2.56%.
Still for that read-out and setting: for `Cc1nnc(-c2cccc(-c3ccc(C(=O)NCC4CC4)cc3)c2)o1` the value was 2.11%.
